Bioassay records: PubChem, National Center for Advancing Translational Sciences (NCATS)
Compounds with a hit are over-represented: about 2.3% of the library has one in this group of screens.
Pol iota inh: qHTS for Inhibitors of Polymerase Iota. DNA polymerase iota (Homo sapiens), Q9UNA4. Pol iota fluorescent replication assay, 10 min. Potency, µM (highest dose often 115 µM), most hits filed as inhibitors. hit rate 1% among 390,000
Target sequence (Q9UNA4 whole entry, looked up): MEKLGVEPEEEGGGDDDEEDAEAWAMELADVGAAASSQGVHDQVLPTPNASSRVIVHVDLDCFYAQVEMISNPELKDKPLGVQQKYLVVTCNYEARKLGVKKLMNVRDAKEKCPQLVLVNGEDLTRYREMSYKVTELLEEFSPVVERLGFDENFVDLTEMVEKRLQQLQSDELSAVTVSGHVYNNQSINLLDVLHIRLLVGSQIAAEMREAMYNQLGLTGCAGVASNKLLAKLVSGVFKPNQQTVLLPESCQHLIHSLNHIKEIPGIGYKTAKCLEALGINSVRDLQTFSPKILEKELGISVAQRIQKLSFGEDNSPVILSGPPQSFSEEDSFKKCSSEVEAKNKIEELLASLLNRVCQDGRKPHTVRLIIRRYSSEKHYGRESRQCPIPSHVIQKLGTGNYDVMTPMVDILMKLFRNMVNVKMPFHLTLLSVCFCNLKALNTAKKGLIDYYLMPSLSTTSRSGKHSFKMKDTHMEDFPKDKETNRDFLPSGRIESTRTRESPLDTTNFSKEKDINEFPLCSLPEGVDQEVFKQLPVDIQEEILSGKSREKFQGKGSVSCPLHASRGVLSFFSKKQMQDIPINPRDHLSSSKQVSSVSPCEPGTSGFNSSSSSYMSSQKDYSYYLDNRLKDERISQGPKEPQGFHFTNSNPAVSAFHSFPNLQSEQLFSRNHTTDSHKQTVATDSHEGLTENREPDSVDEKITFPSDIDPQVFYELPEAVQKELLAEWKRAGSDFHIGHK
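Pol iota at 10 nM preincubated 15 min with compounds at room temperature; reaction started with fluorescent substrate, 50 nM final. Fluorescence read kinetically at 0 and 10 min; buffer-only wells as negative control.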
Pol eta inh: qHTS for Inhibitors of Polymerase Eta | Potency, µM (series often up to 114 µM), usual class: inhibitors | recombinant Pol eta, fluorescent DNA replication assay | DNA polymerase eta (Homo sapiens), Q9Y253 | hit rate 1.2% among 390,000
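Pol eta (10 nM) was preincubated with compounds for 15 min at room temperature, after which fluorescent replication substrate (50 nM final) was added to start the reaction. Fluorescence was read kinetically at 0 and 10 min.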
WRN helicase inh-1: qHTS for Inhibitors of WRN Helicase; Bifunctional 3'-5' exonuclease/ATP-dependent helicase WRN (Homo sapiens), Q14191; WRN helicase unwinding, fluorescent forked duplex, kinetic; Potency, µM (highest dose often 114 µM), usual class: inhibitors; hit rate 0.46% among 360,000; note: nearly all actives have a fitted effect of over 55% in size
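Fluorescence dequenching readout, ex 525 nm/em 598 nm, kinetic mode: forked duplex DNA (100 nM final) with adjacent fluorophore and quencher unwound by WRN (20 nM final) with 2 mM ATP. Compound preincubation 15 min, room temperature.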
POLB inh: qHTS Assay for Inhibitors of DNA Polymerase Beta | hit rate 1.3% among 340,000 | Pol beta primer extension/strand displacement, fluorescence kinetic | Potency, µM (titrated, usually from 114 µM), usual class: inhibitors | AID 485314, 2010
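Values derive from four-parameter Hill fits of normalized kinetic data: reads at 0 and 10 min following addition of 50 nM substrate to 10 nM Pol beta preincubated 15 min with compound.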
Pol kappa inh: qHTS for Inhibitors of Polymerase Kappa; DNA polymerase kappa (Homo sapiens), Q9UBT6; purified Pol kappa, fluorescent DNA synthesis assay, 10 min; Potency, µM (doses to about 107 µM), most hits filed as inhibitors; hit rate 0.53% among 400,000
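Here, compound and 10 nM enzyme are combined for 15 min at room temperature; adding 50 nM substrate (final) starts DNA synthesis, tracked by fluorescence at 0 and 10 min against buffer-only wells.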
WRN helicase inh-2: qHTS for Inhibitors of WRN Helicase: Confirmatory Assay for Cherry-picked Compounds; Potency, µM (highest dose often 57.1 µM), actives largely listed as inhibitors; hit rate 63% among 610; AID 720497, 2013; shares compounds with WRN helicase inh-1; WRN helicase DNA unwinding, fluorescence kinetic; note: nearly all actives have a fitted effect of over 65% in size
TO DNA binding: qHTS for Inhibitors of WRN Helicase: Thiazole Orange DNA Binding Counterscreen; shares compounds with WRN helicase inh-1; thiazole orange DNA binding displacement, fluorescence; Potency, µM (series often up to 57.1 µM), usual class: inhibitors; hit rate 10% among 610; AID 720499, 2013;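 note: drop in dye fluorescence marks compound binding to DNA; nearly all actives have a fitted effect of over 60% in size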
BLM helicase inh: qHTS for Inhibitors of WRN Helicase: BLM Helicase Counterscreen for WRN Inhibitors; shares compounds with WRN helicase inh-1; Recombinant BLM helicase DNA unwinding, red fluorescence; Potency, µM (titrated, usually from 57.1 µM), most hits filed as inhibitors; hit rate 60% among 610; AID 720503, 2013; note: nearly all actives have a fitted effect of over 60% in size
A number is an active result; – = inactive; ? = inconclusive; · = no result shown; [ ] = dose if it differs, or a comment. Calls come from the whole dose curve; as a rule, active = well fitted curve in the direction sought with a large enough effect; inconclusive = small, poorly fitted or top-dose-only effect, or another doubt; inactive = no such curve, though single readings can be large; an effect the other way counts as inactive or inconclusive.

SMILES | Pol iota inh | Pol eta inh | WRN helicase inh-1 | POLB inh | Pol kappa inh | WRN helicase inh-2 | TO DNA binding | BLM helicase inh
CCCN1CNc2c(c(=O)[nH]c(=S)n2CCc2cccc(C)c2C)C1 | – | · | · | · | – | · | · | ·
CCC(=O)NC1CCc2cccc(OC)c2C1 (centres undefined) | · | · | · | · | –[19.4 µM] | · | · | ·
COc1cccc(/C=C2/CCC(CN(C)C)C2=O)c1 (centres undefined) | ? | ? | 12.6µM | · | – | – | – | ?
Cc1ccc(N2C(=O)CS(=O)C(c3ccccc3)C2=O)cc1C (centres undefined) | ? | – | 35.5µM | – | – | ? | – | ?
CC(=O)Oc1cc(C)c(OC(C)=O)c2ccccc12 | · | · | · | · | – | · | · | ·
CC(=O)OCCCNc1cc(Sc2ccc(C)cc2)c2nonc2c1[N+](=O)[O-] | ? | – | 39.8µM | – | ? | – | – | –
C=CCN1C(=O)/C(=c2\sc3nc(=O)c(Cc4ccc(OC)c(OC)c4)nn3c2=O)c2ccccc21 | ? | – | – | – | – | · | · | ·
C(=C\c1ccc2ccccc2n1)/c1ccccc1 | – | – | – | – | – | · | · | ·
CC1=C(C)CS(=O)N(S(=O)(=O)c2ccc(Cl)cc2)C1 (centres undefined) | ? | – | 12.6µM | – | – | – | – | ?
Cc1ccc2nc(NC(=O)CSc3nccn3Cc3ccccc3)sc2c1 | – | – | · | – | – | · | · | ·
C=CCn1c(SCC(=O)c2ccc(O)c(O)c2)nnc1-c1ccccc1OC | 50.1µM | 25.1µM | ? | ? | ? | 15.2µM | – | 12.1µM
Cn1ncc(Cl)c1C(=O)Nc1cccc(Cl)c1 | – | – | – | – | – | · | · | ·
O=S1(=O)CCO[C@H]2CCCC[C@@H]2N1Cc1ccccc1F | – | · | · | · | – | · | · | ·
CCC(=O)NCCc1c[nH]c2ccccc12 | – | – | – | – | – | · | · | ·
Cc1ccc2nc(-c3ccc(NC(=O)CSc4nc(N)cc(=O)[nH]4)cc3)sc2c1 | – | – | – | – | – | · | · | ·
CCC(=O)OC1(C)C(=O)C=C2C=C(C3CC3)OC=C2C1=O (centres undefined) | ? | ? | –[11.6 µM] | · | ? | · | · | ·
Cc1ccccc1N1CC(=O)N(c2ccccc2C)CC1=O | – | – | – | – | – | · | · | ·
CC[n+]1c(/C=C/C=C/N(C(C)=O)c2ccccc2)sc2ccccc21 | ? | ? | 50.1µM | – | – | 24.1µM | – | –
COc1ccc(-c2nnc(Nc3nc4c(OC)cccc4s3)o2)cc1 | ? | 79.4µM | 44.7µM | 31.6µM | 35.5µM | 9.61µM | – | 7.64µM
CCOC(=O)c1ccc(N(C(=O)c2ccccc2)c2ccccc2)cc1 | ? | · | · | · | – | · | · | ·
Nc1nc(=S)c2n[nH]nc2[nH]1 | – | · | · | · | – | · | · | ·
O=C1C(=Cc2cn(-c3ccccc3)nc2-c2ccc(OCc3ccccc3)cc2)SC(=S)N1CCS(=O)(=O)O | · | · | 25.1µM | · | · | 10.8µM | – | 6.81µM
COc1ccc(NC(=O)/C(Cl)=C(/Cl)S(=O)Cc2ccccc2)cn1 (centres undefined) | 31.6µM | – | 31.6µM | – | – | ? | – | –
N#Cc1ccccc1-c1ccc2ncnc(NCc3cccs3)c2c1 | · | · | · | · | – | · | · | ·
COc1cc(C)c2sc3ccccc3c(=O)c2c1NCCN(C)C | · | ? | 35.5µM | · | · | ? | 17.1µM | ?
SMILES | Pol iota inh | Pol eta inh | WRN helicase inh-1 | POLB inh | Pol kappa inh | WRN helicase inh-2 | TO DNA binding | BLM helicase inh
COc1cc(/C=C2\SC(=S)N(N(C)c3ccccc3)C2=O)ccc1O | ? | – | ? | ? | – | 13.6µM | ? | 15.2µM
CN1CCc2nc(SCC(=O)Nc3ccc(OC(F)(F)F)cc3)c(C#N)c(-c3cccs3)c2C1 | – | – | ? | – | – | 19.2µM | 3.41µM | 24.1µM
O=S(=O)(NCC(c1ccc2c(c1)OCO2)N1CCOCC1)c1ccc(Br)cc1 (centres undefined) | – | – | – | · | – | · | · | ·
COc1ccc(NC(=O)c2cc3c(s2)-c2c(C)cccc2OC3)c(OC)c1 | – | – | · | – | – | · | · | ·
Oc1cc2c(cc1C(c1ccc(Br)cc1)N1CCCC1)OCO2 (centres undefined) | ? | – | 44.7µM | – | – | ? | – | ?
CCCN(CCC)CCCNC(=O)c1cc2c(-c3ccc(OC)c(OC)c3)nn(C)c2s1 | ? | ? | –[11.6 µM] | 39.8µM | ? | 19.2µM | – | ?
CCn1c(C)cc(/C=C2\NC(=O)N(CC(=O)Nc3ccc(F)cc3)C2=O)c1C | – | – | – | – | – | · | · | ·
Cc1nn2c(=O)cc(COC(=O)c3ccccc3NC(=O)c3ccccc3C)nc2s1 | – | – | · | – | – | · | · | ·
COc1cc(/C=C2/SC(=S)N(Cc3ccccc3)C2=O)cc(Cl)c1O | – | ? | – | 39.8µM | – | 1.52µM | ? | 2.71µM
Cc1nn(-c2ccccc2)c2c1N(CCCC(=O)NCc1ccc(OC(C)C)cc1)C(=O)CS2 | – | – | · | – | – | · | · | ·
CC(=O)N(c1ccc2ccccc2c1)C1SC(=O)N(c2cccc(C)c2)C1=O (centres undefined) | – | · | · | · | – | · | · | ·
CC(=O)c1ccc(N=Nc2ccc(C)cc2)cc1 | – | – | – | – | – | · | · | ·
CC(=O)c1cnc(N(C)C)s1 | – | – | – | – | – | · | · | ·
COc1cccc(NC(=O)CSc2ncc(S(=O)(=O)c3ccc(C)c(C)c3)c(=O)[nH]2)c1 | – | – | · | – | – | · | · | ·
CC1=CC(O)=NS(=O)(=O)O1 | – | · | · | · | – | · | · | ·
O=C(/C=C/c1cccs1)Nc1scc(-c2ccccc2)c1C(=O)O | 2.51µM | 79.4µM | 31.6µM | ? | – | ? | – | 21.5µM
CCN1CCC(O)(/C=C/c2ccc(C(C)C)cc2)C(C(=O)/C=C/c2ccc(C(C)C)cc2)C1 (centres undefined) | – | – | 15.8µM | · | – | – | – | ?
COc1cc(/C=C2/SC(=S)N(CC(=O)O)C2=O)ccc1OC(=O)c1cccs1 | ? | ? | ? | – | – | ? | – | –
